Inconclusive results are not listed. Where a call stands in place of a potency, no number is given. Calls of active or inactive are those of the source. The call rests on the fitted dose curve.
Molecular target: Beta-2 adrenergic receptor (Homo sapiens) (UniProt P07550)
Assay: Adrenergic beta2 receptor (ADRB2) small molecule agonists, cell-based qHTS assay (AID 1963593);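 further: CHO cells stably overexpressing human ADRB2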
Method in brief: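 CHO cells stably over-expressing ADRB2 were plated overnight at 37C, then dosed with compounds plus a stimulation mix containing 100uM IBMX and 25uM Ro-20-1724 for 0.5hr at room temperature. cAMP was measured by HTRF competition, 1hr.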

Beta-2 adrenergic receptor (Homo sapiens), sequence (P07550 whole entry, looked up): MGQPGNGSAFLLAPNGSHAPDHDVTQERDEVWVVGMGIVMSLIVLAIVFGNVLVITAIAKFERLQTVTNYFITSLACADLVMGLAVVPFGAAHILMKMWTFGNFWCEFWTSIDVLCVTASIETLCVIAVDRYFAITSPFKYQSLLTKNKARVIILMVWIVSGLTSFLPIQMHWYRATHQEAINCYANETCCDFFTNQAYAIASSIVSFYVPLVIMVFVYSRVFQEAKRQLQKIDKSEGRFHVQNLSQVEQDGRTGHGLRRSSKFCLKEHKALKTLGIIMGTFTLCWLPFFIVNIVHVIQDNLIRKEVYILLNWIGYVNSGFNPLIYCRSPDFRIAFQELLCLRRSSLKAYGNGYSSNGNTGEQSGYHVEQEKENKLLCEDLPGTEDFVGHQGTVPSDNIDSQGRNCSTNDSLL

Compound | Potency
O=c1n(Cl)c(=O)n(Cl)c(=O)n1Cl | inactive
CN1C(=O)NC(=O)C(C)(C2=CCCCC2)C1=O (configuration not stated) | inactive
Cn1c(-c2ccccc2)cc(-c2ccccc2)[n+]1C | inactive
CCC(C)c1ccc(O)cc1 (configuration not stated) | inactive
Nn1cnnc1 | inactive
CCCC(C)(COC(N)=O)COC(N)=O | inactive
N#CCCC#N | inactive
O=C(O)C1C(C(=O)O)C2(Cl)C(Cl)=C(Cl)C1(Cl)C2(Cl)Cl (configuration not stated) | inactive
CCOC(=O)c1cncn1C(C)c1ccccc1 (configuration not stated) | inactive
CCCCC(C#N)(Cn1cncn1)c1ccc(Cl)cc1 (configuration not stated) | inactive
CSc1nnc(C(C)(C)C)c(=O)n1N | inactive
CN(C)[C@@H]1C(=O)C(C(N)=O)=C(O)[C@@]2(O)C(=O)C3=C(O)c4c(O)cccc4[C@@](C)(O)[C@H]3C[C@@H]12 | inactive
CN(C)CCc1c[nH]c2cccc(OP(=O)(O)O)c12 | inactive
Cc1cc(Cl)ccc1OCCCC(=O)O | inactive
CCCCCCCCCCCCCCCC[n+]1ccccc1 | inactive
C=CC(=O)OC(C)(C)C | inactive
N#Cc1nn(-c2c(Cl)cc(C(F)(F)F)cc2Cl)c(N)c1S(=O)C(F)(F)F (configuration not stated) | inactive
O=C(Nc1ccc(Br)cc1)c1cc(Br)cc(Br)c1O | inactive
CCC[CH2][Sn]([Cl])([Cl])[CH2]CCC | inactive
NC(=O)CCl | inactive
C=C1CC[C@@]2(O)[C@H]3Cc4ccc(O)c5c4[C@@]2(CCN3CC2CC2)[C@H]1O5 | inactive
O=C(NC(=O)c1c(F)cccc1F)Nc1cc(Cl)c(OC(F)(F)C(F)C(F)(F)F)cc1Cl (configuration not stated) | inactive
CC(C)=CCN1CC[C@@]2(C)c3cc(O)ccc3C[C@@H]1[C@@H]2C | inactive

Compound | Potency
C1CN2CCC1CC2 | inactive
Cc1ccc(N)c(N)c1 | inactive
C=CC(=O)OCCO | inactive
[CH3][Sn]([Cl])([Cl])[Cl] | inactive
O=C(O)COc1ccc(Cl)cc1Cl | inactive
CC(=O)C(Cl)Cl | inactive
CCCCOCC1CO1 (configuration not stated) | inactive
CCCN(CCC)c1c([N+](=O)[O-])cc(C(C)C)cc1[N+](=O)[O-] | inactive
CCCOC(=O)c1ccccc1C(=O)OCCC | inactive
CC(C)(O)C#N | inactive
COc1cc(OC)nc(NC(=O)NS(=O)(=O)c2ncccc2C(=O)N(C)C)n1 | inactive
O=C(O)c1cc(Cl)ccc1Cl | inactive
CCOP(=S)(OCC)OP(=S)(OCC)OCC | inactive
CC[N+](=O)[O-] | inactive
CCCCNC(=O)n1c(NC(=O)OC)nc2ccccc21 | inactive
CCOP(=O)(OCC)Oc1ccc([N+](=O)[O-])cc1 | inactive
CN1CC[C@]23c4c5ccc(O)c4O[C@H]2[C@@H](O)CC[C@H]3[C@H]1C5 | inactive
c1ccc(Nc2ccc3ccccc3c2)cc1 | inactive
Cc1ccc(OP(=O)(Oc2ccc(C)cc2)Oc2ccc(C)cc2)cc1 | inactive
CC1(C)C(=O)NC(=O)NC1=O | inactive
Oc1ccccc1Cl | inactive
C=CCN(CC=C)C(=O)C(Cl)Cl | inactive
CCOC(=O)CC(SP(=S)(OC)OC)C(=O)OCC (configuration not stated) | inactive

Compound | Potency
CCCCCBr | inactive
COP(=S)(OC)SCn1nnc2ccccc2c1=O | inactive
COP(=S)(OC)Oc1ccc(S(=O)(=O)N(C)C)cc1 | inactive
N#CCCCl | inactive
CC(=O)C1CCOC1=O (configuration not stated) | inactive
COP(=O)(OC)C(O)C(Cl)(Cl)Cl (configuration not stated) | inactive
CCCOC(=O)c1cncn1C(C)c1ccccc1 (configuration not stated) | inactive
O=[N+]([O-])c1ccc(CBr)cc1 | inactive
CCN(CC)C(=O)/C(Cl)=C(\C)OP(=O)(OC)OC | inactive
CCC(CC)Nc1c([N+](=O)[O-])cc(C)c(C)c1[N+](=O)[O-] | inactive
C1=Cc2cccc3cccc1c23 | inactive
O=[N+]([O-])/N=C1\NCCN1Cc1ccc(Cl)nc1 | inactive
N#Cc1cc(Br)c(O)c(Br)c1 | inactive
c1ccc2sc(SNC3CCCCC3)nc2c1 | inactive
Cc1ccc(O)c(C)c1 | inactive
O=C(O)C(Cl)Cl | inactive
O=P(O)(O)CCCl | inactive
CNC(=O)O/N=C(\SC)C(=O)N(C)C | inactive
CCOP(=S)(OCC)Oc1cc(C)nc(C(C)C)n1 | inactive
CC(C)(C)C(=O)CCl | inactive
CCOP(=S)(OCC)Oc1cnc2ccccc2n1 | inactive

From PubChem BioAssay (Tox21)
